Source: PubChem BioAssay (NCI)
This is part of a sample that, as a whole, favours compounds with a hit. Of some 79,000 tested, about 15% had one in any assay. Unmarked numbers belong to inactive results. Activity calls are given as the source filed them. Cut-off read from the data, not from the text of the source: active = growth inhibition above about 70%; inactive = the rest. *1 amine or outer side, *2 acyl side, *3 side chain or, on linkers, in order; H or OH if unused. Where a SMILES comes first, the peptide text is derived from it. [ ]: non-standard residue; d: D form. The star is where a group is joined. X17 = CC(=O)N(C)SCC(N[*:1])C(=O)[*:2]; Fmoc = O=C(OCC1c2ccccc2-c2ccccc21)*; Abu = CC[CH](N)C(=O)O; For = O=C*

Columns and labels:
[1] = NCI Yeast Anticancer Drug Screen. Data for the rad50 strain (AID 155);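 note: 0% = growth of vehicle-only cultures of the same strain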; conditions: S. cerevisiae rad50 strain growth inhibition; at 50.0 µM; stronger effect = higher value
In short: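 Cells are treated with compound, grown, and their growth is then scored against vehicle-only cultures of the same repair-deficient yeast strain.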

[2] = NCI Yeast Anticancer Drug Screen. Data for the mec2-1 strain (AID 157); conditions: S. cerevisiae mec2-1 strain, at 50.0 µM, stronger effect = higher value
In short: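 Each compound was tested on mec2-1 yeast, a strain altered in DNA damage repair or cell cycle control. Growth inhibition is reported relative to vehicle.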

[3] = NCI Yeast Anticancer Drug Screen. Data for the sgs1 mgt1 strain (AID 161);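 note: 0% = growth of cultures given vehicle only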; conditions: S. cerevisiae sgs1 mgt1 strain, at 50.0 µM, stronger effect = higher value
In short: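 Mutant yeast exposed to compound; growth scored against vehicle-only wells.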

[4] = NCI Yeast Anticancer Drug Screen. Data for the cln2 rad14 strain (AID 165);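 note: 0% = growth equal to vehicle treated cultures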; conditions: S. cerevisiae cln2 rad14 strain, at 50.0 µM, stronger effect = higher value
In short: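 Test compounds were added to cln2 rad14 yeast cultures; inhibition of growth was then determined by comparison with vehicle treatment.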

[5] = NCI Yeast Anticancer Drug Screen. Data for the bub3 strain (AID 167); conditions: S. cerevisiae bub3 mutant strain, at 50.0 µM, stronger effect = higher value
In short: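 Part of a panel of yeast mutants defective in DNA damage repair or cell cycle regulation. Each strain is grown with compound, and inhibition is calculated relative to solvent-treated cultures.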

[6] = NCI Yeast Anticancer Drug Screen. Data for the mlh1 rad18 strain (AID 175); conditions: S. cerevisiae mlh1 rad18 strain growth inhibition; at 50.0 µM; stronger effect = higher value
In short: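 Inhibition values reflect reduced growth of mutant yeast versus vehicle-treated controls following compound exposure; the mutations affect DNA damage repair.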

Compound | growth inhibition [1] | growth inhibition [2] | growth inhibition [3] [%] | growth inhibition [4] | growth inhibition [5] | growth inhibition [6]
O=c1[nH]c2ccccc2c(O)c1/C=N/C(=S)NCc1ccccc1 | -23.1% | -23.8% | 3.95 | 0.2% | 0.7% | -37.2%
CC(=O)Nc1nnc(SCc2ccccc2)s1 | 9% | 6.35% | -4.4 | -10% | 3.4% | -20.6%
CCN(CC)Cc1cc(C(C)(C)CC)cc(-c2ccccc2)c1O | -11.2% | -33.6% | -12.6 | -24.9% | 8.5% | -4.1%
Cc1ccccc1C(C#N)/C(=N/NC(N)=S)C(=O)Nc1c(C)cccc1C (configuration not stated) | -36.5% | -27.7% | 2.5 | -12.4% | -17.2% | -31.1%
O=C(c1c(F)c(F)c(F)c(F)c1F)n1c(=O)[nH]c2ccccc21 | -18.2% | 13.2% | -10.2 | -12.1% | 23.3% | -27.4%
O=C(Cl)c1ccc2ccccc2c1 | 45.8% | 8.3% | 3 | -43% | -20.4% | 29.4%
C/C(=N\Nc1ccc2ccccc2n1)c1ccccc1O | -19% | -25.4% | -37.3 | -25.8% | -66.5% | -3.5%
COc1ccc(-c2cc(=O)c3c(O)c(OC)c(O)c(OC)c3o2)cc1OC | -0.4% | -37.5% | 5.1 | 5.15% | 29.7% | 20%
Cc1ccc(S(=O)(=O)OCCN(CCOS(=O)(=O)c2ccc(C)cc2)c2cccc(Cl)c2)cc1 | 14.1% | 2.35% | 4.65 | 19% | -4.45% | 29.9%
ClCC1CCC(CCl)CC1 (configuration not stated) | -31.6% | -18.4% | -15.2 | -5.95% | -21.7% | -16.1%
CCOC(=O)/C=C/CC1CCNC1 (configuration not stated) | -22.8% | -2.6% | -13.4 | -52% | -1.5% | -6%
Cc1ccn2c(CCc3nnc4cc(C)ccn34)nnc2c1 | -1.4% | -33.4% | -42.4 | 0.4% | -26.1% | 12.3%
CC(=O)c1cc2c(cc1C(C)C)CC[C@H]1[C@](C)(C#N)CCC[C@]21C | 1% | -1.15% | 1.25 | -26.6% | 15.9% | 31.3%
CCC(N)C(=O)NC(C(N)=O)C(C)C (configuration not stated) (H-[Abu]-Val-NH2; configuration not given here) | 11.1% | -9.75% | -1.55 | -42.4% | -4.7% | 13.2%
C1CCC2(CC1)CCCO2 | -6.3% | 6.2% | -0.9 | 10.5% | 23.6% | 19.4%
O=P(O)(O)c1ccc2c(c1)OCCOCCOCCOCCO2 | -41.9% | -10.9% | -29.5 | -21.9% | -24.4% | -14.8%
O=C(Oc1ccc[nH]c1=O)C1CCC1 | -15.3% | 3% | -0.55 | 2.7% | 12.8% | -4.75%
CC(C)(CNC(=O)C12CC3CC(CC(C3)C1)C2)NC(=O)C12CC3CC(CC(C3)C1)C2 | 15.9% | 12.5% | 14.1 | 11.1% | 0.85% | 27.8%
COc1ccc(-c2cc(C)n(C3OC(CO)C(O)C(O)C3O)c(=S)c2C#N)cc1 (configuration not stated) | 23.9% | 8.15% | -9.05 | -19.1% | -0.6% | 13.7%

Compound | growth inhibition [1] | growth inhibition [2] | growth inhibition [3] [%] | growth inhibition [4] | growth inhibition [5] | growth inhibition [6]
CC(=O)N(C)SCC(NC(=O)C(Cc1ccccc1)NC(=O)OCC1c2ccccc2-c2ccccc21)C(=O)NC(Cc1ccccc1)C(=O)NC(Cc1cn(C=O)c2ccccc12)C(=O)NC(CCCCNC(=O)OCC1c2ccccc2-c2ccccc21)C(=O)NC(C(=O)NC(CSN(C)C(C)=O)C(=O)NC(C(N)=O)C(C)O)C(C)O (configuration not stated) (Fmoc-F[X17]FW(For)K(Fmoc)T[X17]T-NH2; configuration not given here) | 86.7% (active) | 81.3% (active) | 65.1 | 82.2% (active) | 82.2% (active) | 84% (active)
CCCCNC(=O)CC(C)C(=O)O (configuration not stated) | 2.8% | -1.35% | -6.1 | -20.8% | -1.55% | 6.1%
Cc1cn(C2CC(O)C(CO)O2)c(=O)nc1NC1CCCCCCCCCCC1 (configuration not stated) | 1.25% | 5.7% | 10.1 | 12.9% | -5.5% | -6.4%
COC1=C(NCCc2ccccc2)C(=O)C(OC)=C(NCCc2ccccc2)C1=O | -43.2% | -4.7% | 18.9 | -22.3% | 1.5% | -11.6%
N/N=C1\C(Cl)=C(Cl)c2ccccc21 | 6.65% | -6.35% | 10.2 | -11.8% | 2.95% | 8.3%
CCc1cc(-c2ccc(OC)cc2)c(C#N)c(=S)n1C1OC(CO)C(O)C(O)C1O (configuration not stated) | 4.9% | -3.5% | 6.4 | 0.7% | 3.35% | 7.7%
c1ccc(N2N=NC3C4CC(C5COCC54)C32)cc1 (configuration not stated) | 4.6% | -7.1% | -24.9 | -8.55% | 0.65% | -9.25%
CCOC(=O)c1c(-c2ccc(Cl)cc2)c(C#N)c(=S)n(C2OC(COC(C)=O)C(OC(C)=O)C(OC(C)=O)C2OC(C)=O)c1C (configuration not stated) | -0.4% | -8.75% | -1.75 | 24.1% | 17.5% | 5.7%
O=c1c2c(-c3cc(-c4ccccc4)nc4[nH]n(-c5ccccc5)c(=O)c34)cc(-c3ccccc3)nc2[nH]n1-c1ccccc1 | 0.45% | -6.2% | 0.35 | -38.5% | 4.85% | -22.6%
CCOC(=O)/C(=C/c1ccc(N(C)C)cc1)N(CC)CC | -34.2% | -10.2% | -14.9 | 13.4% | 7.25% | -18.6%
NCCNCCCNCCN | 7.85% | -2.4% | 7.95 | -2.45% | 27.4% | 6.45%
Oc1ccc(-c2nc(-c3cccnc3)c(-c3ccc(Cl)cc3)[nH]2)cc1 | 3.25% | -19.2% | 19.9 | 12.8% | 39.6% | 81.7% (active)
COc1ccc(C2C3=C(CC(C)(C)CC3=O)Oc3cc4c(cc32)OCO4)cc1 (configuration not stated) | -2.7% | -0.05% | -25 | -0.45% | 0% | -4.95%
CC(=O)Nc1nc(NC(C)=O)c2nc(C)cnc2n1 | 4.45% | 20.6% | -2.35 | 24.4% | 10.6% | 25.2%
Cc1ccc2[nH]c(=O)cc(C)c2c1 | 15.2% | -0.45% | 13.8 | 20.2% | 8.15% | 30.8%
CCNC(=S)N/N=C/c1cc(OC)ccc1O | -11.7% | 23.4% | 0.2 | 11% | 23.1% | -13.9%
Nc1ccccc1CO | 3% | 2.4% | 2.25 | -0.05% | -4.65% | 7.1%
O=C(O)c1ccc(C2CCCCC2O)cc1 (configuration not stated) | 2.05% | 6.15% | -9.2 | -14.6% | -2% | 0.3%
